From PubChem BioAssay (NCATS) come the findings set out here.
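Further: cells exposed to compound for 48 h before reading.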

A short description of the first test: Cell Proliferation Assay against the TMD8 Cell Line (AID 651645). To be noted: TMD8 DLBCL cell line proliferation/viability; at 46.1 µM (top of the series) unless noted. The method, boiled down:
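Cell viability of the ABC DLBCL line TMD8 is measured by CellTiter-Glo luminescence following a 48-hour incubation with compound. Percent activity uses DMSO as 100% and 9.2 uM bortezomib (final) as 0%.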
On to `C[C@@H]1C[C@H]2[C@@H]3CCC4=CC(=O)C=C[C@]4(C)C3(F)[C@@H](O)C[C@]2(C)[C@@]1(O)C(=O)CO` (stereo partly specified), for which the viability (% of control) came out at 40.7%.

`COc1ccccc1[C@H](c1cccc2ccccc12)[C@@](C)(C#N)C(=O)N1CCC(c2cccc(C(F)(F)F)c2)CC1`: the viability (% of control) came out at 83.6%.

As to `COc1ccc2c3n(c(=NC(=O)c4cccnc4)nc2c1OC)CCN3`, the viability (% of control) turned out to be 22.1%.

As for `Cc1csc(NC(=O)c2sc3nc4c(c(C(F)(F)F)c3c2N)CCC4)n1`, the viability (% of control) amounted to 64.8%.

`CNC(=O)c1ccccc1Sc1ccc2c(/C=C/c3ccccn3)n[nH]c2c1`: the viability (% of control) came to 23.8%.

As to `Cc1cc2c(C(C)C)c(O)c(O)c(C=O)c2c(O)c1-c1c(C)cc2c(C(C)C)c(O)c(O)c(C=O)c2c1O`, the viability (% of control) was 5.42%.

For the compound `CC(C)(N)C(=O)N[C@H](COCc1ccccc1)C(=O)N1CCC2(CC1)CN(S(C)(=O)=O)c1ccccc12`, the viability (% of control) came to 48.1%.

As to `CC(C)OC(=O)C1=CN(C(=O)c2ccc(F)c(F)c2)CC(C)(C)c2c1[nH]c1ccccc21`, the viability (% of control) worked out at 9.41%.

`CC(c1cc2ccccc2s1)N(O)C(N)=O` (stereo unspecified): the viability (% of control) is 92.3% [at 92.2 µM].

For `NC(=O)c1ccc(-c2nc(-c3ccc4c(c3)OCO4)c(-c3ccccn3)[nH]2)cc1`, the viability (% of control) was 92.5%.

With `O=C1[C@H](Cc2ccc(O)cc2)N2C(=O)CCN(C(=O)NCc3ccccc3)[C@H]2CN1Cc1cccc2ccccc12`, the viability (% of control) was 27.3%.

For the compound `CO[C@@H]1[C@H](N(C)C(=O)c2ccccc2)C[C@H]2O[C@]1(C)n1c3ccccc3c3c4c(c5c6ccccc6n2c5c31)C(=O)NC4`, the viability (% of control) stood at 7.74%.

On to `CC1(C)SCCN(S(=O)(=O)c2ccc(OCC#CCO)cc2)[C@@H]1C(=O)NO`, for which the viability (% of control) came out at 84.4%.

Regarding `CC[C@@H](C)[C@H](NC(=O)[C@H](CC1CCCCC1)NC(=O)c1ccno1)C(=O)N1CCC2(CCc3ccccc32)CC1`, the viability (% of control) was determined as 62.6%.

As to `Nc1ncnc2nc(-c3ccc(N4CCOCC4)nc3)cc(-c3cccc(Br)c3)c12`, the viability (% of control) worked out at 74.7%.

`O=C(O)[C@@H](c1ccc(OCc2ccc3ccccc3n2)cc1)C1CCCC1`: the viability (% of control) was determined as 94.6%.

For the compound `Cc1cc(Nc2nc(N[C@@H](C)c3ncc(F)cn3)ncc2Cl)n[nH]1`, the viability (% of control) stood at 105%.

Take `CCOC(=O)C1=C[C@@]2(CC)CCCN3CCc4c(n1c1ccccc41)[C@H]32`: the viability (% of control) was 87.1% [at 29.8 µM].

`CCN(CC)CCCC(C)Nc1nc(C)cc(Nc2ccc3nc(C)cc(N)c3c2)n1` (stereo unspecified): the viability (% of control) worked out at 65.5%.

Consider `CCCc1nn(C)c2c(=O)[nH]c(-c3cc(S(=O)(=O)N4CCN(C)CC4)ccc3OCC)nc12`, for which the viability (% of control) was 102%.

In the case of `CN[C@@H](C)C(=O)N[C@H]1CCCC[C@H]2CC[C@@H](C(=O)N[C@@H](c3ccccc3)c3cn(CCCCc4ccc(CCCCn5cc([C@@H](NC(=O)[C@@H]6CC[C@@H]7CCCC[C@H](NC(=O)[C@H](C)NC)C(=O)N76)c6ccccc6)nn5)cc4)nn3)N2C1=O`, the viability (% of control) was determined as 7.59%.

For the compound `O=c1[nH]c(-c2ccc(C(F)(F)F)cc2)nc2c1CSCC2`, the viability (% of control) was 82.1%.

Turning to `Fc1ccc(Cl)cc1-c1nc(Nc2ccncc2)c2nccnc2n1`, the viability (% of control) came out at 98.1%.

The nature of the next test: Cell Proliferation Assay against the HBL1 Cell Line (AID 651646). To be noted: HBL1 DLBCL cells; at 46.1 µM (top of the series) unless noted. A digest of the protocol: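 CellTiter-Glo luminescence after 48 h compound exposure at 37C gives percent activity, with DMSO as 100% and 9.2 uM bortezomib final as 0%. Cells: 500 log-phase HBL1 per well, RPMI plus 5% FBS.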
For the compound `C[C@@H]1C[C@H]2[C@@H]3CCC4=CC(=O)C=C[C@]4(C)C3(F)[C@@H](O)C[C@]2(C)[C@@]1(O)C(=O)CO` (stereo partly specified), the viability, percent of control was determined as 28.2%.

With `COc1ccccc1[C@H](c1cccc2ccccc12)[C@@](C)(C#N)C(=O)N1CCC(c2cccc(C(F)(F)F)c2)CC1`, the viability, percent of control is 95.2%.

For `COc1ccc2c3n(c(=NC(=O)c4cccnc4)nc2c1OC)CCN3`, the viability, percent of control is 39.3%.

Regarding `Cc1csc(NC(=O)c2sc3nc4c(c(C(F)(F)F)c3c2N)CCC4)n1`, the viability, percent of control came to 60.9%.

For the compound `CNC(=O)c1ccccc1Sc1ccc2c(/C=C/c3ccccn3)n[nH]c2c1`, the viability, percent of control was determined as 56.4%.

In the case of `Cc1cc2c(C(C)C)c(O)c(O)c(C=O)c2c(O)c1-c1c(C)cc2c(C(C)C)c(O)c(O)c(C=O)c2c1O`, the viability, percent of control came to 6.38%.

On to `CC(C)(N)C(=O)N[C@H](COCc1ccccc1)C(=O)N1CCC2(CC1)CN(S(C)(=O)=O)c1ccccc12`, for which the viability, percent of control was found to be 69.2%.

For the compound `CC(C)OC(=O)C1=CN(C(=O)c2ccc(F)c(F)c2)CC(C)(C)c2c1[nH]c1ccccc21`, the viability, percent of control came to 100%.

On to `CC(c1cc2ccccc2s1)N(O)C(N)=O` (stereo unspecified), for which the viability, percent of control amounted to 96.2% [at 92.2 µM].

`NC(=O)c1ccc(-c2nc(-c3ccc4c(c3)OCO4)c(-c3ccccn3)[nH]2)cc1`: the viability, percent of control came out at 121%.

On to `O=C1[C@H](Cc2ccc(O)cc2)N2C(=O)CCN(C(=O)NCc3ccccc3)[C@H]2CN1Cc1cccc2ccccc12`, for which the viability, percent of control amounted to 32.2%.

As for `CO[C@@H]1[C@H](N(C)C(=O)c2ccccc2)C[C@H]2O[C@]1(C)n1c3ccccc3c3c4c(c5c6ccccc6n2c5c31)C(=O)NC4`, the viability, percent of control turned out to be 23%.

With `CC1(C)SCCN(S(=O)(=O)c2ccc(OCC#CCO)cc2)[C@@H]1C(=O)NO`, the viability, percent of control turned out to be 97.2%.

`CC[C@@H](C)[C@H](NC(=O)[C@H](CC1CCCCC1)NC(=O)c1ccno1)C(=O)N1CCC2(CCc3ccccc32)CC1`: the viability, percent of control amounted to 65.5%.

Consider `Nc1ncnc2nc(-c3ccc(N4CCOCC4)nc3)cc(-c3cccc(Br)c3)c12`, for which the viability, percent of control was determined as 66.5%.

As for `O=C(O)[C@@H](c1ccc(OCc2ccc3ccccc3n2)cc1)C1CCCC1`, the viability, percent of control came to 92.8%.

With `Cc1cc(Nc2nc(N[C@@H](C)c3ncc(F)cn3)ncc2Cl)n[nH]1`, the viability, percent of control amounted to 138%.

As for `CCOC(=O)C1=C[C@@]2(CC)CCCN3CCc4c(n1c1ccccc41)[C@H]32`, the viability, percent of control amounted to 96.9% [at 29.8 µM].

For the compound `CCN(CC)CCCC(C)Nc1nc(C)cc(Nc2ccc3nc(C)cc(N)c3c2)n1` (stereo unspecified), the viability, percent of control worked out at 67.9%.

`CCCc1nn(C)c2c(=O)[nH]c(-c3cc(S(=O)(=O)N4CCN(C)CC4)ccc3OCC)nc12`: the viability, percent of control turned out to be 106%.

Take `CN[C@@H](C)C(=O)N[C@H]1CCCC[C@H]2CC[C@@H](C(=O)N[C@@H](c3ccccc3)c3cn(CCCCc4ccc(CCCCn5cc([C@@H](NC(=O)[C@@H]6CC[C@@H]7CCCC[C@H](NC(=O)[C@H](C)NC)C(=O)N76)c6ccccc6)nn5)cc4)nn3)N2C1=O`: the viability, percent of control was 15.5%.

`O=c1[nH]c(-c2ccc(C(F)(F)F)cc2)nc2c1CSCC2`: the viability, percent of control turned out to be 105%.

As for `Fc1ccc(Cl)cc1-c1nc(Nc2ccncc2)c2nccnc2n1`, the viability, percent of control amounted to 93.2%.
